# Compounds with a hit are over-represented: about 0.62% of the library has one in this group of screens.
# Chronic BCR inh: qHTS Assay to Find Inhibitors of Chronic Active B-Cell Receptor Signaling; ABC-DLBCL IkBa-CBG/CBR reporter, luminescence ratio, 4 h; Potency, µM (top dose mostly 46.1 µM), for inactives: at the top dose activity change, negative = inhibition, usual class: inhibitors; 0.05% of 340,000 active; AID 493014, 2011; active = well fitted inhibition curve with a large enough effect in the signal ratio, with a control signal flat, not every such curve was filed as active; inconclusive = small, poorly fitted or top-dose-only effect, or effect the other way, or a change in a side signal; the % refers to the signal ratio;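 note: plate controls were basal doxycycline-induced cells for no effect and cells given 10 µM MG132 for full effect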
#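 Doxycycline induced both beetle luciferases in TMD8 lymphoma cells; IKK-driven degradation limits the IkappaBalpha-fused green signal, while red luminescence normalises for cell number and nonspecific effects. Compounds tested up to 46 uM, 4 hrs.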
# gsp antagonist: qHTS for Antagonists of gsp, the Etiologic Mutation Responsible for Fibrous Dysplasia/McCune-Albright Syndrome: qHTS. 0.4% of 340,000 active. gsp-mutant cells, cAMP HTRF, 30 min. Potency, µM (doses to about 76.9 µM), inactives show top-dose activity change, negative = inhibition, usual class: inhibitors; calls by dose curve; cell line not stated here;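 note: intracellular cAMP measured with PDE inhibitor Ro 20-1724 present during compound exposure; % is set by controls: 0 for no effect and ±100 for the full control effect; nearly all actives have a fitted effect of over 65% in size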
#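 HTRF cAMP measurement after 30 min RT detection following 30 min, 37C compound treatment alongside […] (added as 300 uM solution) in G418-selected cells seeded at 2000/well and grown 16–24 h.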
# S-ASM inh: Inhibitors of Secretory Acid Sphingomyelinase (S-ASM): qHTS. Sphingomyelin phosphodiesterase (Homo sapiens), P17405. placental ASM, HMU-PC fluorogenic substrate, 60 min. Potency, µM (top dose mostly 57.5 µM), without a hit: top-dose activity change, negative = inhibition, hits mostly inhibitors. 0.006% of 340,000 active; active = well fitted inhibition curve with a large enough effect; inconclusive = small, poorly fitted or top-dose-only effect; inactive = no such curve, though single readings can be large or run the other way
#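 qHTS format. ASM enzyme prepared from human placenta hydrolyses the fluorogenic substrate HMU-PC0 (9 uM final) over 60 min at 37 °C after a 10 min compound preincubation.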
# MBNL1-CUG inh: qHTS Assay for Inhibitors of MBNL1-poly(CUG) RNA binding; Potency, µM (top dose mostly 57.5 µM), for the others: at the top dose activity change, negative = inhibition, most hits filed as inhibitors; 0.036% of 280,000 active; Muscleblind-like protein 1 (Homo sapiens), Q9NR56; TR-FRET MBNL1-His/biotin-(CUG)12 binding, 665/545 ratio; active = well fitted inhibition curve with a large enough effect in the signal ratio, with a control signal flat, not every such curve was filed as active; inconclusive = small, poorly fitted or top-dose-only effect, or effect the other way, or a change in a side signal; inactive = no such curve, though single readings can be large or run the other way; the % refers to the signal ratio; note: % is set by controls: 0 for no effect and ±100 for the full control effect
# Target sequence (Q9NR56 whole entry, looked up): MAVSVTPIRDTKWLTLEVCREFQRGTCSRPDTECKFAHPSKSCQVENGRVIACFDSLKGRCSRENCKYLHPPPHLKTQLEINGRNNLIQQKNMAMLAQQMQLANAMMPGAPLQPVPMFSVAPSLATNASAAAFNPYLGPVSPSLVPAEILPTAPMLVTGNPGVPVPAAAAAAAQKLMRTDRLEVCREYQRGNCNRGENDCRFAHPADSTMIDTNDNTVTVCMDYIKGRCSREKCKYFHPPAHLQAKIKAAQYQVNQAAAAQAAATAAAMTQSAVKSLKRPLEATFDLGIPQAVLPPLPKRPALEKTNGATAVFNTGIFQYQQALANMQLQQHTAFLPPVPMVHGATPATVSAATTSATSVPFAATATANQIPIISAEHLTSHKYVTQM
#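 Compounds (final 92 nM to 58 uM) are added to His-tagged MBNL1 and biotin-(CUG)12, then terbium anti-His antibody and streptavidin-XL665 (5 nM final). After 60 min at room temperature, the 665/545 nm ratio is read.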
# gsp ag: qHTS for Agonist of gsp, the Etiologic Mutation Responsible for Fibrous Dysplasia/McCune-Albright Syndrome: qHTS. gsp mutant cells, cAMP HTRF, 30 min. 0.13% of 340,000 active. Potency, µM (series often up to 76.9 µM), for the others: top-dose activation (cAMP increase), hits mostly activators; active = well fitted activation curve with a large enough effect; inconclusive = small, poorly fitted or top-dose-only effect, or another doubt; inactive = no such curve, though single readings can be large or run the other way; cell line not stated here;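 note: phosphodiesterase inhibitor Ro 20-1724 added with compounds to block cAMP breakdown; nearly all actives have a fitted effect of over 60% in size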
#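 Cells stably selected in G418 were plated at 2000/well, grown 16-24 hr, then given compounds in DMSO with the PDE inhibitor […] (300 uM solution added) for 30 min at 37C; cAMP was read by HTRF.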
# Active calls of the source: *; i = inactive; ? = inconclusive; nt = no result given; [ ] = dose if it differs, or a comment. Potency is the fitted concentration of half-maximal effect.
SMILES,Chronic BCR inh,gsp antagonist,S-ASM inh,MBNL1-CUG inh,gsp ag
O=S(=O)(Cc1ccccc1)C(c1ccccc1)S(=O)(=O)Cc1ccccc1,nt,nt,nt,nt,1%
COc1ccc(-c2n[nH]c(=S)nc2-c2ccc(OC)cc2)cc1,0%,-24%,-6%,13%,-26%
COc1ccc(S(=O)(=O)N2CCC(C(=O)N[C@@H](C)C(=O)NC3CC3)CC2)cc1,-2%,21%,3%,-8%,?
O=C(Oc1c(Cl)cc(Cl)c2cccnc12)c1cccs1,23µM*,-19%,-7%,-4%,19%
CCCNc1nc(Nc2ccc(C)cc2)nc(N2CCCC2)n1,?,32µM*,-8%,-12%,16%
COc1ccc(CN2CCN(C(=O)C3CCN(C(=O)Nc4ccccc4)CC3)CC2)cc1OC,0%,11%,2%,nt,-1%
COc1ccc(/C=C2\SC(=S)N(CCCC(=O)Nc3ccccc3C(=O)O)C2=O)cc1OC,-10%,35µM*,-6%,4%,?
CCN(CC)S(=O)(=O)c1cccc(C(=O)Nc2ccccc2C(=O)Nc2ccc(OC)cc2)c1,14%,nt,nt,nt,nt
O=C(Nc1ccccc1C(=O)Nc1ccccc1C(=O)O)c1ccccc1,-3%,?,10%,-2%,9%[15.4 µM]
Cc1ccc(NC(=O)CSc2nnc(Cc3cccn3C)n2-c2ccc(F)cc2)c(C)c1,9%,50µM*,0%,0%,13%
COc1cc(CCC(=O)Nc2ccc(Cl)c(C(F)(F)F)c2)cc(OC)c1OC,-10%,-28%,-7%,-11%,?
O=C(Nc1ccnn1C1CCN(Cc2cccc(OCCO)c2)CC1)C1CC1,2%,6%,nt,-6%,4%[15.4 µM]
Cc1noc(C)c1CSCC(=O)Nc1cc(S(=O)(=O)N2CCOCC2)ccc1OCC(F)(F)F,-12%,4%,2%,nt,?
O=C(NC(C1CC1)C1CC1)C1CCC(=O)N(CCCN2CCCC2=O)C1 (stereo not given),6%,10%,1%,-2%,-10%
COc1ccc(CC(=O)Nc2sc3c(c2C(N)=O)CCCC3)cc1OC,0%,6%,1%,4%,-11%
COc1ccccc1CNC(=O)COC(=O)c1ccc(Cl)c(N)c1,-8%,11µM*,12%,nt,-9%[15.4 µM]
O=C(N/N=C/c1ccc(-c2cccc([N+](=O)[O-])c2)o1)c1ccc([N+](=O)[O-])cc1,?,nt,-9%,?,6%[15.4 µM]
O=C(O)c1ccccc1NC(=O)c1ccccc1Nc1ccccc1,?,32µM*,18%,1%,-8%
CCCOc1cccc(-c2cc(C(=O)NNC(=S)NCC)c3ccccc3n2)c1,?,35µM*,-9%,?,-4%
COc1ccc(Oc2cn[nH]c2-c2ccc(O)cc2O)cc1,-17%,7%,-2%,7%,-33%
COc1cc(CC(=O)OCC(=O)NC2CCCC2)cc(OC)c1OC,-8%,5%,4%,nt,2%
O=S(=O)(c1ccccc1)[C@@]1(c2ccc(Br)cc2)C[C@@H]2ON=C(c3ccccc3)[C@@H]2C1,-3%,11µM*,-2%,nt,nt
O=C(O)c1ccc(NC2=C(Cl)C(=O)c3ccccc3C2=O)cc1,?,28µM*,-2%,?,?
COc1nc(N(C)C)nc(N(OC)S(=O)(=O)c2ccccc2Cl)n1,-9%,-4%,-1%,-10%,-18%
COc1cc(NC(=O)CNC(c2ccccc2)c2ccccc2)cc(OC)c1OC,?,-12%,4%,-3%,-14%[15.4 µM]
SMILES,Chronic BCR inh,gsp antagonist,S-ASM inh,MBNL1-CUG inh,gsp ag
CCOC(=O)/C(C#N)=C/c1cc2ccccc2nc1N1CCCCC1,15%,3%,-6%,120%,11µM*
COc1ccccc1NS(=O)(=O)c1cc(NC(=O)c2ccc(Cl)nc2)ccc1Cl,?,32µM*,nt,-4%,1%[15.4 µM]
O=C(Nc1nc(-c2ccccc2)cs1)c1ccc2c(=O)n3c(nc2c1)CCCCC3,7%,40µM*,-22%,-4%,-76%
CCNC(=S)N1CCN(c2nc(-c3cccc(OC)c3)cs2)CC1,-1%,32µM*,-6%,1%,20%
Clc1ccc(-c2nnc(CSc3nnc(-c4cccs4)n3Cc3ccccc3)o2)cc1,?,25µM*,-16%,-17%,11%
COc1ccc(-c2nn3c(C4CCCCC4)nnc3s2)cc1OC,14µM*,4%,-3%,-4%,14%
CCOC(=O)COc1cc2c3c(c(=O)oc2cc1C)CCCC3,1%,2%,0%,-4%,-61%
CCCOC(=O)c1ccc(-c2c(C)noc2-c2ccc(OC)cc2O)o1,?,32µM*,?,0%,5%
COCC(C)NC(=O)CSc1nnc(-c2cccc(S(=O)(=O)N3CCCCC3)c2)o1 (stereo not given),12%,11µM*,1%,1%,10%[15.4 µM]
COc1ccc(-c2cc(=O)c3cc(OC)ccc3[nH]2)cc1,1%,-2%,11%,29%,nt
COc1ccccc1CN(C)C(=O)c1cccc(S(=O)(=O)N2CCCc3ccccc32)c1,-3%,35µM*,-1%,nt,-14%
O=C(Nc1cccc(Cl)c1)Nc1cccc(Cl)c1,?,35µM*,-8%,2%,16%
O=C(c1ccc(C#Cc2ccccc2)o1)N1CCN(c2ccccn2)CC1,?,35µM*,-9%,21%,-15%
Cc1nn(CCc2nn[nH]n2)c2nc(-c3ccc(C4CCCCC4)cc3)cc(C(F)(F)F)c12,0%,11µM*,38%,0%,15%[15.4 µM]
Cc1sc2ncnc(N3CCC(C(=O)Nc4ccc(OC(F)F)c(Cl)c4)CC3)c2c1C,?,28µM*,-24%,nt,-35%
COc1cc(NC(=O)c2cc3ccccc3cc2O)c(OC)cc1Cl,?,20µM*,14%,19%,?
N#Cc1c(NC(=O)C2CC=CCC2C(=O)O)sc2c1CCCCCC2 (stereo not given),9%,-24%,6%,-9%,1%
CN(CC(=O)Nc1cccc(F)c1)CC(=O)NC(c1ccccc1)c1ccccc1,-9%,-7%,-5%,nt,-35%
CCOC(=O)c1nc(Nc2cc(C)cc(C)c2)c2ccccc2n1,?,7.9µM*,-5%,0%,-5%[15.4 µM]
COc1cc(/C=C2\SC(=S)N(CCC(=O)Nc3cccc(O)c3)C2=O)cc(OC)c1OC,?,?,?,6%,8%[15.4 µM]
O=C(CNS(=O)(=O)c1ccccc1)NCC(=O)OCc1ccc(C(=O)c2ccccc2)cc1,?,-15%,-2%,-1%,-36%

# Screening data from PubChem BioAssay.
